TDP1 cell noCPT: qHTS for Inhibitors of human tyrosyl-DNA phosphodiesterase 1 (TDP1): qHTS in cells in absence of CPT; DT40 Tdp1-/- hTDP1 cells, no CPT, ATP luminescence, 48 h; Potency, µM (doses to about 46.2 µM), inactives show top-dose activity change, negative = growth inhibition, usual class: inhibitors; hit rate 15% among 420,000; AID 686978, 2013; note: potency is the fitted concentration of half-maximal effect; % is set by controls: 0 for no effect and ±100 for the full control effect; nearly all actives have a fitted effect of over 55% in size
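Growth kinetics read by CellTiter-Glo luminescence after ≥48 hr at 37 °C. Cells: DT40 Tdp1-/- stably carrying human TDP1, 400 per well, compound exposure in the absence of CPT (DMSO vehicle).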
TDP1 inh: TDP1 (human) enzyme inhibition. Potency, µM (doses to about 130 µM), for the others: at the highest dose activity change, negative = inhibition, actives largely listed as inhibitors. recombinant TDP1, AlphaScreen DNA substrate cleavage. Q9NUW8. hit rate 0.28% among 350,000. AID 485290; note: potency is the fitted concentration of half-maximal effect; % is set by controls: 0 for no effect and ±100 for the full control effect; nearly all actives have a fitted effect of over 40% in size
Target sequence (Q9NUW8 whole entry, looked up): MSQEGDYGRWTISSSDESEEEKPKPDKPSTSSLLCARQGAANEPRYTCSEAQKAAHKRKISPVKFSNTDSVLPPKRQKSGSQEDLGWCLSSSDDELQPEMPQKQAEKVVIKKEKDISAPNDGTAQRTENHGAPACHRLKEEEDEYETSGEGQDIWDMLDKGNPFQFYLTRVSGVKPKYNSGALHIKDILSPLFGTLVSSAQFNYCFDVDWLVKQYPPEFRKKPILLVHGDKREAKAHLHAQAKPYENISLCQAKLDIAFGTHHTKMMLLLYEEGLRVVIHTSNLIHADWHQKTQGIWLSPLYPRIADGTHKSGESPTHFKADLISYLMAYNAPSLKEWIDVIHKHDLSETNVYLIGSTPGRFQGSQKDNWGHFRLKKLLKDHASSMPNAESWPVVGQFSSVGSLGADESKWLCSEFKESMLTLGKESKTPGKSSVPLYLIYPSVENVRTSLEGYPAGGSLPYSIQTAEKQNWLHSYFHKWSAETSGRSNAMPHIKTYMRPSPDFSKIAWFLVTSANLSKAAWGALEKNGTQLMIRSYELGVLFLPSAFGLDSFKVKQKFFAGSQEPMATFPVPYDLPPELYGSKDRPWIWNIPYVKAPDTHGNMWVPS
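Enzyme-compound mixtures sat 15 min at room temperature, followed by a 5 min reaction with 15 nM final substrate and 10 min with AlphaScreen beads. Recombinant human Tdp1 was used at 1 nM final.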
IL-1B inflam inh: inhibitors of inflammasome signaling (IL-1 beta secretion) | THP-1 LPS/ATP IL-1B secretion, AlphaLISA, 16 h; active compounds read low | activity change, % at 57.5 µM | hit rate 4.7% among 360,000; in the data active = activity change below about -50%; inconclusive = mostly about -30% to -49%; note: % is set by controls: 0 for no effect and ±100 for the full control effect
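Secreted IL-1B measured by AlphaLISA bead assay after 16 h compound exposure of THP-1 cells; compounds (final up to 57.5 uM) added 1 h before LPS (250 ng/mL) and ATP (1.25 mM) stimulation; lower signal means less secretion.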
TGFb SMAD3 inh: blocks TGF-b signaling. HepG2 CAGA-GFP TGF-b/SMAD3 reporter, GFP fluorescence, 18 h; TGF-beta stimulated, 500 pg/mL final. hit rate 1.2% among 410,000. AID 588855. Potency, µM (highest dose often 46.1 µM), for the others: at the highest dose activity, negative = inhibition, actives largely listed as inhibitors; note: potency is the fitted concentration of half-maximal effect; % is set by controls: 0 for no effect and ±100 for the full control effect; nearly all actives have a fitted effect of over 65% in size
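HEPG2 CAGA-GFP, 1000 cells/well; 2 h settle, 37 C; cpd via pin tool; TGF-b 500 pg/mL final; 18 h, 37 C; GFP imaging ex488/em500-530; %Activity normalised to -TGF-b and +DMSO controls; CRC fit, curve class.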
DT40 TDP1 CPT: growth inhibition of DT40 Tdp1-/-;hTDP1 cells with camptothecin (screen for TDP1 inhibitors); chicken DT40 Tdp1-/-;hTDP1 cells + 20 nM CPT, ATP luminescence, 48 h; Potency, µM (top dose mostly 46.2 µM), for inactives: top-dose activity change, negative = growth inhibition, actives largely listed as inhibitors; hit rate 12% among 420,000; note: potency is the fitted concentration of half-maximal effect; % is set by controls: 0 for no effect and ±100 for the full control effect; nearly all actives have a fitted effect of over 55% in size
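Chicken DT40 Tdp1-/- cells complemented with human TDP1, 400 cells/well, exposed to compounds plus 20 nM camptothecin for at least 48 h at 37 C; viability read as ATP content by CellTiter-Glo luminescence.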
HepG2 tox: HepG2 cytotoxicity, counter-screen for TGF-b inhibitors; Potency, µM (doses to about 46.1 µM), without a hit: top-dose activity change, negative = cytotoxicity, hits mostly cytotoxic; HepG2 CAGA-GFP viability, ATP luminescence, 18 h; hit rate 0.76% among 410,000; note: potency is the fitted concentration of half-maximal effect
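HepG2 CAGA-GFP cells (1000/well, DMEM with 1% FBS) received compound, then TGF-beta at 500 pg/mL final, and were incubated 18 hours at 37 degrees C. Viability was read by CellTiter-Glo luminescence. Media-only wells were set as complete cell-killing and DMSO as no toxicity.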
* hit, by the source's call; ? = inconclusive; . = no result shown; [ ] = remark or other dose. Only some compounds are listed: those with a hit (about 19% of all), similar ones and a draw of the others. Unless noted, calls come from the whole dose curve; as a rule, active = well fitted curve in the direction sought with a large enough effect; inconclusive = small, poorly fitted or top-dose-only effect, or another doubt; inactive = no such curve, though single readings can be large; an effect the other way counts as inactive or inconclusive.

SMILES	TDP1 cell noCPT	TDP1 inh	IL-1B inflam inh	TGFb SMAD3 inh	DT40 TDP1 CPT	HepG2 tox
CC(C)C[C@H](NC(=O)[C@@H](N)Cc1ccccc1)C(=O)N[C@@H](Cc1ccccc1)C(=O)N[C@@H](CCC(N)=O)C(=O)N1CCC[C@H]1C(=O)N[C@@H](CCC(N)=O)C(=O)N[C@@H](CCCN=C(N)N)C(=O)N[C@@H](Cc1ccccc1)C(N)=O	.	8.9%	.	.	.	.
Cc1ccccc1S(=O)(=O)Cc1ccc(C(=O)NC2CCCCC2)o1	?	4.5%	?	-1.6%	20.6µM*	-20.2%
CCN(Cc1cnn(C)c1)C(=O)c1cc(COc2ccc3c(c2)CCCC3)on1	11.6µM*	3.1%	-6.4	-21.7%	16.4µM*	-30.4%
CN(C)c1ccc(/C=C2\C=Nc3ccccc32)cc1	?	.	.	?	?	-39.8%
COC(=O)c1cc(Cl)c(NC(=O)/C=C/c2ccc(Cl)cc2)cc1OC	?	-2.6%	0.0	-0.1%	?	-5.4%
CCCN1C(=O)SC(CC(=O)Nc2ccc(Br)cc2)C1=O (centres undefined)	12.6µM*	5.7%	-0.9	-0.6%	?	-18.7%
CCN(N=O)c1ccc(C=C2C=Cc3ccccc32)cc1	-26.2%	.	-65.7*	0.0%	-5.1%	-28.2%
COc1ccc(NC(=O)CSc2nc(-c3ccccc3)nc3c2Cc2c(CO)cnc(C)c2O3)cc1Cl	4.6%	.	.	6.7%	7.1%	-1.8%
CCOC(=O)c1[nH]c(C)c(C(=O)c2ccc(C)cc2)c1C	2.06µM*	4.6%	3.2	-23.5%	2.31µM*	0.0%
COC(=O)Nc1ccc(S(=O)(=O)N2CCCc3ccccc32)cc1	2.31µM*	3.2%	49.5	-23.3%	2.59µM*	-20.9%
O=C(NNC(=O)c1ccccc1C(F)(F)F)c1csc(N2CCOCC2)n1	0.6%	5.1%	?	4.5%	3.7%	12.4%
COc1cccc(CNc2nccn(-c3cc(C)cc(C)c3)c2=O)c1	?	7.9%	.	-24.5%	?	-31.8%
Cc1cc2oc(=O)cc(-c3ccccc3)c2c(C)c1-c1ccoc1	.	0.0%	.	.	.	.
CCOC(=O)c1c(C)[nH]c(N=Nc2ccc(C)cc2)c1C	-26.5%	10.7%	-15.1	?	?	-29.3%
COc1ccc(NC(=O)C2CCN(C(=O)c3ccc(OC)cc3)CC2)cc1	?	9.8%	13.3	14.0%	14.6µM*	-0.2%
COc1cccc(CN(C)CC(=O)Nc2cc3oc4ccccc4c3cc2OC)c1	20.6µM*	-3.4%	10.7	-3.8%	23.1µM*	-9.2%
CCOC(=O)c1ccc(NCc2ccncc2)cc1	?	.	20.0	-10.8%	?	4.1%
